Where “and” joins values, the source holds several entries; their conditions need not be identical. Identical values can stand only once. Inconclusive results are not listed. Some structures have more than one record in an assay (separate samples or runs), and their calls can disagree. Calls of active or inactive are those of the source. Unless noted, the call rests on the fitted dose curve.

Here are results for ten compounds from PubChem BioAssay (NCATS).

The target in assay [1] is Bile acid receptor (Homo sapiens) (UniProt Q96RI1). Nature of the assay: qHTS assay for small molecule agonists of farnesoid X receptor signaling (AID 588527).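 Further: 0% = vehicle basal and 100% = reference agonist.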 The settings on record: HEK293T FXR-UAS-bla, beta-lactamase ratio, 16 h; stronger effect = higher value. An outline of the steps:
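Read-out: beta-lactamase reporter fluorescence with CCF4 substrate in GeneBLAzer FXR-UAS-bla HEK293T cells, after 16 h compound exposure at 37 C. Response scaled between DMSO basal (0%) and chenodeoxycholic acid at 100 uM (100%).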

The target in assay [2] is Peroxisome proliferator-activated receptor delta (Homo sapiens) (UniProt Q03181). Nature of the assay: qHTS assay for small molecule agonists of peroxisome proliferator-activated receptor delta signaling (AID 588534).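 Further: 0% = DMSO basal wells and 100% = positive control agonist at 10 µM.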 The settings on record: HEK293T PPARdelta-UAS-bla, beta-lactamase ratio, 18 h; series mostly up to 76.7 µM. Summed up: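 EC50 and efficacy values derive from Hill fits of a concentration series in a beta-lactamase reporter cell assay. Exposure is 18 hrs at 37 C, with CCF4 fluorescence as the readout.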
Chain of Peroxisome proliferator-activated receptor delta (Homo sapiens) (Q03181 whole entry, looked up): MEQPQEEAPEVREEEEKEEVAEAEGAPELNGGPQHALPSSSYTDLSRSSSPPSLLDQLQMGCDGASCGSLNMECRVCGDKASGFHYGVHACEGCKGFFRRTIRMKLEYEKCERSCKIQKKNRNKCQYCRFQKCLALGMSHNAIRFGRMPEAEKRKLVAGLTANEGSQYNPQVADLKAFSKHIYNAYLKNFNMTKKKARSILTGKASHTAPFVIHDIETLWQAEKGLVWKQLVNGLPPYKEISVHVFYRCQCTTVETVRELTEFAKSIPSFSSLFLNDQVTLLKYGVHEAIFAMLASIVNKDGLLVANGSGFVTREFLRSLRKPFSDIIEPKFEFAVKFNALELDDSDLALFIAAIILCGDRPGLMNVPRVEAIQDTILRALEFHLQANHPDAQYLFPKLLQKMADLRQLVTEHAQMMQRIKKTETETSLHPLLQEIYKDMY

Assay [3] deals with Glucocorticoid receptor (Homo sapiens) (UniProt P04150). The assay is described as follows: qHTS assay for small molecule agonists of glucocorticoid receptor signaling (AID 588532; active means well fitted curve in the direction sought with a large enough effect in the signal ratio, with a control signal flat; the % refers to the signal ratio;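 further: 100% = dexamethasone at 0.1 µM and 0% = DMSO only wells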). The settings on record: HeLa MMTV-bla, beta-lactamase ratio, agonist, 18 h; stronger effect = higher value; percent of dexamethasone control, DMSO zero. Summed up: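 Quantitative HTS using CellSensor MMTV-bla HeLa cells in charcoal/dextran-treated serum; compounds tested up to 92 uM. After 18 h at 37 C, CCF4 dye reported reporter induction.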
Chain of Glucocorticoid receptor (Homo sapiens) (P04150 whole entry, looked up): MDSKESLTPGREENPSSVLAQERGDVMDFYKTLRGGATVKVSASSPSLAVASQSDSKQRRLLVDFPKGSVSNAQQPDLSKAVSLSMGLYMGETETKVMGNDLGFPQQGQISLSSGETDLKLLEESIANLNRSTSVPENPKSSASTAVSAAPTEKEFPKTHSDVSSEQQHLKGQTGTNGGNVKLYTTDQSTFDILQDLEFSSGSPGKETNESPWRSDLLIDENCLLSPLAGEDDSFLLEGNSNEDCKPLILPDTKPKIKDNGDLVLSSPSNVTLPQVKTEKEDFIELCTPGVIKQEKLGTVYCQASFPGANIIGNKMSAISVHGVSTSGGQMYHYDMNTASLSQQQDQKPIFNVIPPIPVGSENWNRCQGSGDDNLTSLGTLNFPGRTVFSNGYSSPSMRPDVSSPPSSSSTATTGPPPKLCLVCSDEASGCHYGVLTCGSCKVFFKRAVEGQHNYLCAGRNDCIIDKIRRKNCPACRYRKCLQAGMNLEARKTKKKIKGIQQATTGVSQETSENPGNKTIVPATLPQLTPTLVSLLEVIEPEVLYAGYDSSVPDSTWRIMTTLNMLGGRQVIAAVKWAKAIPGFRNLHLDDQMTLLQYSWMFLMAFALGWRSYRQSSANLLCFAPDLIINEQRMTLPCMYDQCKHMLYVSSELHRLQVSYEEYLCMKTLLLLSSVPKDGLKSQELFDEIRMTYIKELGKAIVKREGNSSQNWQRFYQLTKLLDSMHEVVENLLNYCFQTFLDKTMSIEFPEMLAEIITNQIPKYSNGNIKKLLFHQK
A general note: qHTS replaces the single test concentration by a dilution series.

Assay [4] has as its target Peroxisome proliferator-activated receptor gamma (Homo sapiens) (UniProt P37231). The assay is described as follows: qHTS assay for small molecule agonists of peroxisome proliferator-activated receptor gamma signaling (AID 588536; active means well fitted curve in the direction sought with a large enough effect in the signal ratio, with a control signal flat, not every such curve was filed as active; the % refers to the signal ratio;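 further: 0% = DMSO basal wells and 100% = rosiglitazone at 2 µM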). The settings on record: HEK293 PPARg-UAS-bla, beta-lactamase ratio, 16 h, percent of rosiglitazone response, DMSO as zero; series mostly up to 76.7 µM. An outline of the steps:
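Beta-lactamase reporter read-out: CCF4 fluorescence (ex 405, em 460/530 nm) after 2 h at RT. HEK293 GeneBLAzer cells were treated for 16 h at 37 C. Hill fits gave EC50 and efficacy versus 2 uM rosiglitazone (100%) and DMSO (0%).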

The target of assay [5] is Vitamin D3 receptor (Homo sapiens) (UniProt P11473). The assay is described as follows: qHTS assay for small molecule antagonists of vitamin D receptor signaling (AID 588541).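 Further: receptor activated by calcitriol during compound treatment; on the % scale 0 is the no-effect control and ±100 the full control effect.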 As to conditions: HEK293T VDR-UAS-bla, beta-lactamase ratio, antagonist mode; series mostly up to 76.7 µM. An outline of the steps:
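Antagonist-mode beta-lactamase reporter assay: HEK293T VDR-UAS-bla cells were exposed to titrated compound alongside 1-alpha,25-dihydroxyvitamin D3 at 3 nM final for 16 h. Values were normalized to the 50 nM agonist control and DMSO basal, with IC50 and efficacy from Hill equation fits.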

The target is the same in assay [6]. The assay is described as follows: qHTS assay for small molecule agonists of vitamin D receptor signaling (AID 588543).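 Further: 0% = DMSO basal and 100% = reference agonist control.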 As to conditions: HEK293T VDR-UAS-bla, beta-lactamase ratio, 16 h; series mostly up to 76.8 µM. An outline of the steps:
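VDR-UAS-bla HEK293T cells, 2000/well, 2% charcoal-stripped FBS; compound titration 16 h at 37 C; CCF4 beta-lactamase ratio read. Normalized to 50 nM 1-alpha,25-dihydroxyvitamin D3 (100%) and DMSO; Hill fit gives EC50, efficacy.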

Assay [7] can be described thus: qHTS assay for small molecule agonists of retinoid X receptor alpha signaling (AID 588544).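 On activation: 0% = DMSO basal wells and 100% = reference agonist.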 The settings on record: HEK293T RXRa-UAS-bla, beta-lactamase reporter, 18 h; 530 nm emission.
Assay [8] deals with Retinoic acid receptor RXR-alpha (Homo sapiens) (UniProt P19793). The assay is described as above. The settings on record: HEK293T RXRa-UAS-bla, beta-lactamase reporter, 18 h; series mostly up to 76.7 µM.
Chain of Retinoic acid receptor RXR-alpha (Homo sapiens) (P19793 whole entry, looked up): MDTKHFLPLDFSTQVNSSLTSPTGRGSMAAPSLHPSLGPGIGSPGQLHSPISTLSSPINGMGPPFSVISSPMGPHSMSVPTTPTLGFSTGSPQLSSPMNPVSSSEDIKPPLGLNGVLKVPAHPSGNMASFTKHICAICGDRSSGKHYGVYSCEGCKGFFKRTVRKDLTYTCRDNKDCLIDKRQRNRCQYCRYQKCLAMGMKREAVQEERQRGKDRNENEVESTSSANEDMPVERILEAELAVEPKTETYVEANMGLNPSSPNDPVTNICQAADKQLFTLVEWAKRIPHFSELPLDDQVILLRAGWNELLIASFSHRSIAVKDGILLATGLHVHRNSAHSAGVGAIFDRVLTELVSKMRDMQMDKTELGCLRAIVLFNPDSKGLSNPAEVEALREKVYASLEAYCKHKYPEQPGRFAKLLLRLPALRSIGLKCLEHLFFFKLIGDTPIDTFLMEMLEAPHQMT
In assay [9] the target is Thyroid hormone receptor beta (Homo sapiens) (UniProt P10828). The assay is described as follows: qHTS assay for small molecule agonists of thyroid hormone receptor beta signaling (AID 588545). As to conditions: TR-UAS-bla GripTite HEK 293, beta-lactamase ratio, agonist mode, 18 h, percent of T3 response, DMSO as zero; series mostly up to 76.7 µM. An outline of the steps: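 In this cell-based screen, titrated compounds act on HEK 293 cells held in medium with 2% charcoal/dextran FBS, NEAA and pyruvate for 18 hrs at 37 C. Responses are expressed relative to T3 (10 nM) as 100% and basal DMSO as 0%.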
Chain of Thyroid hormone receptor beta (Homo sapiens) (P10828 whole entry, looked up): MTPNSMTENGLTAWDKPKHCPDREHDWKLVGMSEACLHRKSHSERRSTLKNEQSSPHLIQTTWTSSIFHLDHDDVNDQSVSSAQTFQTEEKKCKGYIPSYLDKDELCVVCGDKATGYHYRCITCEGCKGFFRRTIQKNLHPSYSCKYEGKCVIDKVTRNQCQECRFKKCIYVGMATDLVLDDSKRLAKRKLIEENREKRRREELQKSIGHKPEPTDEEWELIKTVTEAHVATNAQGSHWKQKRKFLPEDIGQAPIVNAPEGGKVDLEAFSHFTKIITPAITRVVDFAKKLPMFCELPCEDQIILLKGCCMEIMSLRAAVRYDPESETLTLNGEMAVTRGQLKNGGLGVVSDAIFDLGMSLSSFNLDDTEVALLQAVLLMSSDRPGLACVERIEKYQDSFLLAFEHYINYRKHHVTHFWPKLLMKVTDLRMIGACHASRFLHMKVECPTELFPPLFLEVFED

The nature of assay [10]: qHTS assay for small molecule antagonists of retinoid X receptor alpha signaling (AID 588546; active means well fitted inhibition curve with a large enough effect in the signal ratio, with a control signal flat, not every such curve was filed as active; the % refers to the signal ratio;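 further: cells stimulated with 9-cis-retinoic acid as agonist; on the % scale 0 is the no-effect control and ±100 the full control effect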). As to conditions: HEK293T RXRa-UAS-bla, beta-lactamase ratio, antagonist mode; measured here: W530 green channel, cytotoxicity proxy. An outline of the steps:
(§1)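 Beta-lactamase reporter inhibition, read as CCF4 fluorescence ratio (ex 405, em 460/530 nm) after 2 h at RT. HEK293T UAS-bla cells, 2500/well, were stimulated with 9-cis-RA at 500 or 100 nM final alongside test compound for 18 h at 37 C.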

Assay [11] has as its target Retinoic acid receptor RXR-alpha (Homo sapiens) (UniProt P19793). The assay is described as above. The settings on record: HEK293T RXRa-UAS-bla, beta-lactamase ratio, antagonist mode. An outline of the steps:
as §1

The target of assay [12] is Thyroid hormone receptor beta (Homo sapiens) (UniProt P10828). Nature of the assay: qHTS assay for small molecule antagonists of thyroid hormone receptor beta signaling (AID 588547; active means well fitted inhibition curve with a large enough effect in the signal ratio, with a control signal flat, not every such curve was filed as active; the % refers to the signal ratio;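 further: cells stimulated with 0.4 nM T3 agonist during compound exposure; on the % scale 0 is the no-effect control and ±100 the full control effect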). As to conditions: TR-UAS-bla HEK293, beta-lactamase ratio, antagonist mode, 18 h. Summed up:
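Inhibition of T3-driven (0.4nM final) beta-lactamase reporter activity was measured over 0.59 nM to 92 uM compound after 18 h at 37 C. The cells were GripTite HEK293 TR-UAS-bla in charcoal/dextran-stripped serum, with CCF4 ratio read-out and IC50 from Hill fits.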

Assay [13] addresses Voltage-gated inwardly rectifying potassium channel KCNH2 (Homo sapiens) (UniProt Q12809). Nature of the assay: qHTS Assay for Small Molecule Inhibitors of the Human hERG Channel Activity (AID 588834; active means well fitted inhibition curve with a large enough effect;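 further: lower thallium flux fluorescence means stronger hERG block; nearly all actives have a fitted effect of over 50% in size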; further: potency means the concentration at half of the fitted maximal effect). The settings on record: U2OS BacMam hERG, FluxOR thallium flux fluorescence; series mostly up to 46.1 µM. Summed up: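 Thallium serves as surrogate for K+ influx through BacMam-delivered hERG in U2OS cells. Compounds are added for about 10 minutes after dye loading; stimulation buffer then starts flux, monitored kinetically on FDSS.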

Assay [14] addresses Luciferin 4-monooxygenase (Photinus pyralis) (UniProt P08659). Nature of the assay: Biochemical firefly luciferase enzyme assay for NPC (AID 624030; active means well fitted inhibition curve with a large enough effect;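 further: purified P. pyralis luciferase at 10 nM with luciferin and ATP substrate; 0% = DMSO and -100% = full luciferase inhibition by PTC124 control; nearly all actives have a fitted effect of over 70% in size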). The settings on record: purified P. pyralis luciferase, luminescence, 5 min; series mostly up to 58.6 µM. Summed up: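 Direct inhibition of firefly luciferase enzyme (10 nM final, 50 mM Tris Acetate) assessed by luminescence within 5 minutes. Percent activity scaled between DMSO and PTC124 positive control, with concentration-effect curves classified by fit quality and response.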

For assay [15], the target named is Glucocorticoid receptor (Homo sapiens) (UniProt P04150). Nature of the assay: qHTS assay for small molecule antagonists of glucocorticoid receptor signaling (AID 588533; active means well fitted inhibition curve with a large enough effect in the signal ratio, with a control signal flat, not every such curve was filed as active; the % refers to the signal ratio;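 further: cells stimulated with 2 nM dexamethasone as agonist; on the % scale 0 is the no-effect control and ±100 the full control effect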). As to conditions: HeLa MMTV-bla, GRE beta-lactamase ratio, antagonist mode, 18 h; series mostly up to 76.8 µM. An outline of the steps: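 Antagonist-mode qHTS: compound titrations added to GRE-bla HeLa cells, then dexamethasone 2 nM final; 18 h, 37 C. CCF4 FRET fluorescence normalized to dexamethasone and DMSO; IC50 from Hill fit.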

For assay [16], the target named is Peroxisome proliferator-activated receptor gamma (Homo sapiens) (UniProt P37231). The assay is described as follows: qHTS assay for small molecule antagonists of peroxisome proliferator-activated receptor gamma signaling (AID 588537; active means well fitted inhibition curve with a large enough effect in the signal ratio, with a control signal flat, not every such curve was filed as active; the % refers to the signal ratio; further: potency means the concentration at half of the fitted maximal effect). The settings on record: HEK293 PPARg-UAS-bla, beta-lactamase ratio, antagonist mode; series mostly up to 76.8 µM. Summed up:
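Cell-based beta-lactamase assay; GW9662 served as the antagonist control. Stimulation used rosiglitazone, final 50 nM, 16 h, 37 C.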

Assay [17] is described as follows: qHTS assay for small molecule antagonists of peroxisome proliferator-activated receptor delta signaling (AID 588535; active means well fitted inhibition curve with a large enough effect in the signal ratio, with a control signal flat, not every such curve was filed as active; the % refers to the signal ratio;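 on max response: cells co-treated with a PPAR-delta agonist as stimulator during compound exposure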). As to conditions: HEK293T PPARd-UAS-bla, beta-lactamase FRET ratio, 18 h; 460 nm channel. Summed up:
(§2)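 Antagonist-mode qHTS using GeneBLAzer PPAR-delta-UAS-bla HEK293T cells; compound exposure 18 hrs at 37 C over a titration. Ratiometric CCF4 fluorescence at 460/530 nm; concentration-response points fitted to the Hill equation.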

Assay [18] deals with Peroxisome proliferator-activated receptor delta (Homo sapiens) (UniProt Q03181). The assay is described as above. As to conditions: HEK293T PPARd-UAS-bla, beta-lactamase FRET ratio, 18 h; series mostly up to 76.7 µM. Summed up:
as §2

Chain of Vitamin D3 receptor (Homo sapiens) (P11473 whole entry, looked up): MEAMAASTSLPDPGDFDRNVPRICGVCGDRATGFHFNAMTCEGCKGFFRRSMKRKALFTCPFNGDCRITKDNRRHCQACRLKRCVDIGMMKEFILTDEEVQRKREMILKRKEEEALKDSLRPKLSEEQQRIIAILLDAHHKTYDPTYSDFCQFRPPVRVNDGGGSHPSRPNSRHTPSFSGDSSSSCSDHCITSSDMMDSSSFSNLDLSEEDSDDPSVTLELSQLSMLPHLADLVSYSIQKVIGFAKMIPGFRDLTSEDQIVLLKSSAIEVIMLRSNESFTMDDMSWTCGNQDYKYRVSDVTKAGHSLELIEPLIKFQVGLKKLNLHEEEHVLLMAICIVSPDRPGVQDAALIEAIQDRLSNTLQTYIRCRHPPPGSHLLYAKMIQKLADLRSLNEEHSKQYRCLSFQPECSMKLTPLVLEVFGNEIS
Chain of Bile acid receptor (Homo sapiens) (Q96RI1 whole entry, looked up): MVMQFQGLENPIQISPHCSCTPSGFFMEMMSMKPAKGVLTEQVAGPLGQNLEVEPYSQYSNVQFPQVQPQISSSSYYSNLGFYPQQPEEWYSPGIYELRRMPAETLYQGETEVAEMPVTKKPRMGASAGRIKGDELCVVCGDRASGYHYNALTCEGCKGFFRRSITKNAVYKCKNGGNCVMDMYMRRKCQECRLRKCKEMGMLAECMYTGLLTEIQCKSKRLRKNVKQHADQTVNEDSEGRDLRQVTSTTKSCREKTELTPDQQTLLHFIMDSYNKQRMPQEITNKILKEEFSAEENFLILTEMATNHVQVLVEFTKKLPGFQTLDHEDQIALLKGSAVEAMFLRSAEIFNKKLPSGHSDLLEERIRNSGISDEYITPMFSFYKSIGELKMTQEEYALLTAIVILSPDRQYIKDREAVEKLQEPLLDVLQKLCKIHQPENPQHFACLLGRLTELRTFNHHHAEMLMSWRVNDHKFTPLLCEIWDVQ
Chain of Voltage-gated inwardly rectifying potassium channel KCNH2 (Homo sapiens) (Q12809 whole entry, looked up): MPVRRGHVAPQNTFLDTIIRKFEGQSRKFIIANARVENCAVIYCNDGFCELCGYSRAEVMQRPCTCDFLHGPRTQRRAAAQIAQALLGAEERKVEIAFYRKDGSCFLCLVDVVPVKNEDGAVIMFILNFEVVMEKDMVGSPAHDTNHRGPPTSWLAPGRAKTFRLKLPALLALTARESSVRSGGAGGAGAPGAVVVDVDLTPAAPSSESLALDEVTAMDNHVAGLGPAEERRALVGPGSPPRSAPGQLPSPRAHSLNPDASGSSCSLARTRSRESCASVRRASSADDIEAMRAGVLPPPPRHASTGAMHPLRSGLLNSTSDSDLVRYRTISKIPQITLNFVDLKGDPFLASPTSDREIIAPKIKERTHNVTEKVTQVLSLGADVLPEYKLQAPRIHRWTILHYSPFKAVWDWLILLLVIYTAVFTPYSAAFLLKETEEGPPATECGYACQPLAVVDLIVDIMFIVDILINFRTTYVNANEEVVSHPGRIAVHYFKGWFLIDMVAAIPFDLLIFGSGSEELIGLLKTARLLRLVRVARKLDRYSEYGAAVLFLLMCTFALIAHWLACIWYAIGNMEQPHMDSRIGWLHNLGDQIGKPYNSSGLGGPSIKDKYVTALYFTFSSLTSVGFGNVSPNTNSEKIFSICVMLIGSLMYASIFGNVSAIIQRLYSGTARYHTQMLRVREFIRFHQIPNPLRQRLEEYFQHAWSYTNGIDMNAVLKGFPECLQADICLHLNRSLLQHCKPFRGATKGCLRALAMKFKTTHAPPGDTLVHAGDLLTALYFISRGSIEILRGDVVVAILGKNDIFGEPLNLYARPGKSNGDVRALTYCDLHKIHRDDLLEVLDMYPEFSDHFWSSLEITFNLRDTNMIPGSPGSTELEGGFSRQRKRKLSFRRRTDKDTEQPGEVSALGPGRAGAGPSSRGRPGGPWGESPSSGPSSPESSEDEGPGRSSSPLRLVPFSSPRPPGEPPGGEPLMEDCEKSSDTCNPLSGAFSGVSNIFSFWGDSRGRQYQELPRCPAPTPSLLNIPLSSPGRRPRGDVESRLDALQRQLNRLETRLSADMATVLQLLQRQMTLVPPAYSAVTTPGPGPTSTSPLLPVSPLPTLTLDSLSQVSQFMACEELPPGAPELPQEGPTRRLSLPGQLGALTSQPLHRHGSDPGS
Chain of Luciferin 4-monooxygenase (Photinus pyralis) (P08659 whole entry, looked up): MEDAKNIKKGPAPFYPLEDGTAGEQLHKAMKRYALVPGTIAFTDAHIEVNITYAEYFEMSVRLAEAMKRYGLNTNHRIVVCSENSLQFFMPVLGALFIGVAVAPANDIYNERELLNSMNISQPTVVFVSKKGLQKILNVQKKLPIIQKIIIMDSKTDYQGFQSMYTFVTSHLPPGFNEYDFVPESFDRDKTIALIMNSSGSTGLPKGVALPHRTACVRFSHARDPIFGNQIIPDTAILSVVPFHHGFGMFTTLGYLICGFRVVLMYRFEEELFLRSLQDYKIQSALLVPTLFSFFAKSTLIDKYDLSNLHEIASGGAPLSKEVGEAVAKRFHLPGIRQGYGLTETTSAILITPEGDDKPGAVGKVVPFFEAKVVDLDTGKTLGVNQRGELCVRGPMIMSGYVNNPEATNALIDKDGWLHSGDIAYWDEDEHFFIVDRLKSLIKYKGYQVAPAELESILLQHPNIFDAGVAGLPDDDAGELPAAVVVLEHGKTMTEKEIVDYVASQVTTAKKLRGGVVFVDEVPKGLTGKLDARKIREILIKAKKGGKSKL

Turning to `O=C(NO)c1ccccc1`, the activation in assay [1] is -3.15% (inactive). In addition, the result in assay [2] was inactive.
For `CCCCC(CC)COC(=O)c1ccc(N(C)C)cc1` (stereo not drawn), the activation in assay [1] was -1.15% (inactive) and -5.13% (inactive). Further, the result in [2] was inactive.
Turning to `COC(=O)c1c(Cl)c(Cl)c(C(=O)OC)c(Cl)c1Cl`, the activation in [1] was 2.52% (inactive). For the same compound, in assay [2], the outcome was inactive.
For `Nc1ccc([N+](=O)[O-])cc1`, the activation is -1.05% (inactive) in assay [1] and 0.519% (inactive) in [3]. Moreover, the result in assay [4], in [6] and in assay [9] was inactive. Moreover, the Potency result in assay [5], in assay [8], in [13] and in assay [14] was “inactive” throughout. Besides, the figures for the max response in [7], in assay [10] and in assay [11] were 6.91%, 1.67% and -12.6% (inactive), respectively. The activity change % (negative = inhibition) in assay [12] is -27.9% (inactive).
Turning to `C=CCC1=C(C)C(OC(=O)C2C(C=C(C)C)C2(C)C)CC1=O` (stereo not drawn), the activation in [1] is 7.39% (inactive) and 8.42% (inactive); in assay [3], 11.4% (inactive) and 2.61% (inactive). The Potency entry in assay [15], in [16], in [5], in assay [8] and in [14] was “inactive” each time. The result in assay [4], in [6] and in assay [9] was inactive. For the same compound, the max response in assay [7] was -5.66%; in assay [10], -13.5% and -4.99%; in [11] it was -8.71% (inactive) and -26.3% (inactive). The activity change % (negative = inhibition) in assay [12] was -24.8% (inactive) and -17.8% (inactive).
Take `COc1nn(CSP(=S)(OC)OC)c(=O)s1`: the activation is 3.32% (inactive) in assay [1] and 12.2% (inactive) in assay [3]. The Potency result in assay [15] and in assay [5] was “inactive” in each case. The result in assay [2], in assay [6] and in [9] was inactive.
Turning to `CCO/N=C(\CC)C1=C(O)CC(c2c(C)cc(C)cc2C)CC1=O` (stereo not drawn), the activation in [1] is 1.57% (inactive); in assay [3], -3.56% (inactive). Further, the Potency entry in assay [15], in [18], in assay [16] and in [5] was “inactive” throughout. Moreover, the result in assay [2], in [6] and in assay [9] was inactive. Moreover, the max response in [17] is 11.4%; in assay [10], -8.17%; in [11], -5.84% (inactive). For the same compound, in assay [12], the activity change % (negative = inhibition) was 5.1% (inactive).
As to `CC1=NN(c2ccccc2)C(=O)C1`, the activation in [1] was -5.46% (inactive) and -0.633% (inactive). For the same compound, the result in assay [2] was inactive.
As for `COc1ccc(C(c2ccc(OC)cc2)C(Cl)(Cl)Cl)cc1`, the activation was 7.99% (inactive) and 4.38% (inactive) and 7.59% (inactive) in assay [1]; 4.73% (inactive) and 3.18% (inactive) and 4.31% (inactive) in assay [3]. Moreover, the outcome in [2], in [4], in assay [6] and in assay [9] was inactive. The Potency result in [16] is “inactive and 28.2 µM (active)”; in [13], 10 µM (active) and 22.4 µM (active). Also, the Potency entry in [5] and in assay [14] was “inactive” in each case. Further, the max response in assay [10] was -3.69% and 8.92%; in [11], -30.1% (inactive) and -25% (inactive). Moreover, the activity change % (negative = inhibition) in assay [12] was 0.506% (inactive) and -1.09% (inactive) and 26% (inactive).
As for `Nc1ccc(Sc2ccc(N)cc2)cc1`, the activation in assay [1] is -1.33% (inactive); in assay [3], 8.24% (inactive) and -4.53% (inactive). The Potency result in [15], in assay [16], in assay [5], in assay [8] and in assay [13] was “inactive” each time. Also, the outcome in [2], in assay [4], in assay [6] and in assay [9] was inactive. In addition, the max response in [7] was 14.5% and 0.308%; in [10] it was 1.56% and -5.13%; in assay [11] it was 1.16% (inactive) and 6.78% (inactive). Also, the activity change % (negative = inhibition) in assay [12] was -2.35% (inactive) and -11.2% (inactive).
